Source: PubChem BioAssay (The Scripps Research Institute Molecular Screening Center)
SRC2 TRFRET art: flags TR-FRET format artefacts in PPARgamma SRC-2 recruitment agonist screen; TR-FRET artefact counter-screen; active compounds read high; TR-FRET ratio at 8 µM; actives 0.4% (n = 200,000); AID 1049
PPARg SRC3 recr: agonists of human PPARgamma SRC-3 coactivator recruitment. biochemical PPARgamma/SRC-3 coactivator recruitment assay. P37231. actives 0.26% (n = 200,000). activation, % at 8 µM; in the data active = activation above about 23%
Target sequence (P37231 whole entry, looked up): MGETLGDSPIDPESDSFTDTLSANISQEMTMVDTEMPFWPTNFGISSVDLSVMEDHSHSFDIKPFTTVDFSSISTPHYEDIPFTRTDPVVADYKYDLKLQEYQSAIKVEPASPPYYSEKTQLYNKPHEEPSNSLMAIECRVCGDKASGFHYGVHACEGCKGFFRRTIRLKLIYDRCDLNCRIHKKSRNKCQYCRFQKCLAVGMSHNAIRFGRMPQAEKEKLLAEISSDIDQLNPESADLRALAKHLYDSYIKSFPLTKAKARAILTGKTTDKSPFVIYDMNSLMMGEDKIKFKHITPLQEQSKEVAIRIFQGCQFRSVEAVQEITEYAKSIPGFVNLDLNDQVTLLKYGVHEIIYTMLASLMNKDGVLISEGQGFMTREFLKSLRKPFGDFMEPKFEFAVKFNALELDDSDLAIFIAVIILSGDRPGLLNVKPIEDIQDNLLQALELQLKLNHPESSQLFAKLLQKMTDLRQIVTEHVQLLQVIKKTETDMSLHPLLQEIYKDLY
SRC3 TRFRET art: flags TR-FRET format artefacts in PPARgamma SRC-3 recruitment agonist screen | TR-FRET artefact counter-screen, PPARgamma/SRC-3 format; active compounds read high | TR-FRET ratio at 8 µM | actives 0.39% (n = 99,000) | AID 1048
SRC1 TRFRET art: flags TR-FRET format artefacts in PPARgamma SRC-1 recruitment agonist screen; actives 0.34% (n = 99,000); TR-FRET ratio at 8 µM; TR-FRET detection artefact counter-screen, emission ratio; active compounds read high; in the data active = TR-FRET ratio above about 2300
PPARg SRC1 recr: promotes SRC-1 coactivator recruitment by human PPARgamma; P37231; activation, % at 8 µM; PPARgamma-SRC-1 coactivator recruitment biochemical assay; actives 0.41% (n = 200,000); in the data active = activation above about 19%
PPARg SRC2 recr: PPARgamma-driven SRC-2 recruitment agonism. actives 0.34% (n = 200,000). P37231. activation, % at 8 µM. AID 1032. PPARgamma LBD-SRC-2 recruitment, biochemical; in the data active = activation above about 22%
Large screens that a line does not name were inactive. Most compounds without a hit are left out; they make up all but 0.9% or so of the library. Cut-off read from the data, not from the text of the source, unless noted: active = TR-FRET ratio above about 2000; inactive = the rest.

O=C(NC(=S)N1CCN(Cc2ccc3c(c2)OCO3)CC1)c1ccc(Cl)cc1	none
N#Cc1cc(O)c(-n2nnc3ccccc32)cc1C#N	PPARg SRC2 recr 26
CCC(C)C(NC(=O)c1ccccc1NC(=O)c1ccc(OC)cc1)C(=O)NCc1ccco1 (configuration not stated)	none (no result: SRC3 TRFRET art, SRC1 TRFRET art)
Cc1csc(NC(=O)CSc2nnc(NC(=O)C3CC(=O)N(c4ccccc4)C3)s2)n1 (configuration not stated)	SRC1 TRFRET art 2325
O=C(COC(=O)c1sc2ccccc2c1Cl)NC1CCCCC1	SRC2 TRFRET art 4050, PPARg SRC2 recr 115
S=C(c1ccc(-c2cccc(Cl)c2)o1)N1CCCCC1	SRC1 TRFRET art 2350
CC1(C)SC2[C@H](NC(=O)C(NC(=O)N3CCNC3=O)c3ccccc3)C(=O)N2C1C(=O)O (some centres not stated)	none
Cn1cccc1/C=C1\CCc2ccccc2C1=O	none
Cc1ccccc1C(=O)N1CCc2cc(-c3nc(NC(=O)Cc4ccc5c(c4)OCO5)sc3C)ccc21	SRC2 TRFRET art 2157, SRC3 TRFRET art 2401
O=c1[nH]c2sc3c(c2c(=O)n1Cc1ccccc1)CCC3	none (no result: SRC3 TRFRET art, SRC1 TRFRET art)
Cc1ccc(S(=O)(=O)Nc2ccc(-c3csc(-c4ccccc4)n3)cc2)cc1	SRC3 TRFRET art 2149
Cc1nc2ncccn2c1-c1csc(Nc2ccccc2)n1	none
COc1ccc(C2(CNC(=O)/C=C\c3ccco3)CCCC2)cc1OC	PPARg SRC1 recr 40.8 (no result: SRC3 TRFRET art, SRC1 TRFRET art)
Cc1ccc2cc(C#N)c(SCC(=O)NNC(=O)Cc3ccccc3)nc2c1	none
CCCn1c(C)cs/c1=N\C(=S)Nc1ccccc1	SRC3 TRFRET art 2212
COc1ccc(C2CC(c3ccccc3)=NN2C(=O)COC(=O)c2cccc(S(=O)(=O)N3CCOCC3)c2)cc1 (configuration not stated)	SRC2 TRFRET art 2061, SRC3 TRFRET art 2328, SRC1 TRFRET art 2459
O=C(COC(=O)c1sc2cc(F)ccc2c1Cl)Nc1ncc(Cl)cc1Cl	none
N#C/C(=C\c1cc(Cl)cc(Cl)c1O)C(=O)NC1CCCCC1	none (no result: SRC3 TRFRET art, SRC1 TRFRET art)
CCOC(=O)c1sc2nccc(N(C)C)c2c1N=CN(C)C	PPARg SRC3 recr 26.9 (no result: SRC3 TRFRET art, SRC1 TRFRET art)
COc1cccc(-c2nnc(NC(=O)c3ccc4ncsc4c3)o2)c1	none
Cc1cc(C)c(C#N)c(N)n1	none
CCOC(=O)c1c(NC(=O)CSc2nnc(CNc3ccc(F)cc3)o2)sc(C(C)=O)c1C	PPARg SRC3 recr 34 (no result: SRC3 TRFRET art, SRC1 TRFRET art)
C=CCn1c(SCC(=O)NC23CC4CC(CC(C4)C2)C3)nc2cc(C(=O)O)ccc2c1=O	none
c1ccc2sc(N3CCOCC3)nc2c1	none (no result: SRC3 TRFRET art, SRC1 TRFRET art)
O=C(N/N=C/c1cn(-c2ccccc2)nc1-c1cccnc1)c1cccnc1	SRC1 TRFRET art 2335
CCOc1cc(/C=C\[N+](=O)[O-])ccc1OCC(=O)Nc1ccccc1C	none (no result: SRC3 TRFRET art, SRC1 TRFRET art)
CC(=O)Nc1cccc(NC(=O)c2ccc(C)c([N+](=O)[O-])c2)c1	SRC1 TRFRET art 2324
S=c1nc(-c2ccccc2Br)[nH][nH]1	none (no result: SRC3 TRFRET art, SRC1 TRFRET art)
COc1cc2[nH]c(=S)nc(NCCc3ccc(C)cc3)c2cc1OC	SRC3 TRFRET art 2231, SRC1 TRFRET art 2432, PPARg SRC1 recr 21, PPARg SRC2 recr 24
CC(=O)C1=C(O)C(=O)N(CCc2c[nH]c3ccccc23)C1c1cccc(O)c1 (configuration not stated)	none (no result: SRC3 TRFRET art, SRC1 TRFRET art)
O=C(CSc1ccc2nnc(-c3ccc(Cl)cc3)n2n1)N1CCCc2ccccc21	SRC2 TRFRET art 3594, PPARg SRC2 recr 46
Cc1ccc(NC(=S)N2CCC(c3ccccc3)C2)c(Cl)c1 (configuration not stated)	none
Cc1ccc(-n2c(=S)[nH]c3sc4c(c3c2=O)CCC4)cc1	SRC3 TRFRET art 2074
COc1ccc(Oc2nc3ccccc3n(C)c2=O)cc1	none (no result: SRC3 TRFRET art, SRC1 TRFRET art)
Cn1cnnc1SCC(=O)Nc1sc2c(c1C(N)=O)CCC2	none (no result: SRC3 TRFRET art, SRC1 TRFRET art)
COc1ccc(C2=NN(C(=O)CSc3cn(C)c4ccccc34)C(c3ccc(OC)cc3)C2)cc1 (configuration not stated)	SRC2 TRFRET art 9469 (no result: SRC3 TRFRET art, SRC1 TRFRET art)
CCN1/C(=C\C(=S)Nc2ccccc2)Sc2ccccc21	SRC2 TRFRET art 2548, SRC3 TRFRET art 3725, SRC1 TRFRET art 3876
